Measured values taken from the supplement of paper PMC8728848.
Shown is part of a subset that was picked to be rich in the strongest signals.

Legend:
Assay in all cases: glycan array binding signal (z-score within array); higher = stronger binding
Details in all cases: glycan notation: IUPAC condensed, linker removed
[1] = molecular target: GlcNAc(a1-4)Gal(b1-4)GlcNAc(b1-3)Gal(b1-4)GlcNAc(b1-3)Gal(b1-4)GlcNAc
Method in brief: (§1)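 The Consortium for Functional Glycomics database supplied 3228 glycan arrays, of which those lacking an available protein sequence were dropped. The binding signal, a within-array Z-score, was averaged across arrays of the same protein sequence and across linkers. Negative scores can be read as non-binding.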

[2] = molecular target: GlcNAc(b1-2)Man(a1-3)[GlcNAc(b1-4)][GlcNAc(b1-2)Man(a1-6)]Man(b1-4)GlcNAc(b1-4)[Fuc(a1-6)]GlcNAc
Method in brief: as §1

[3] = molecular target: GlcNAc(b1-2)[GlcNAc(b1-4)]Man(a1-3)[GlcNAc(b1-4)][GlcNAc(b1-2)Man(a1-6)]Man(b1-4)GlcNAc(b1-4)GlcNAc
Method in brief: as §1

[4] = molecular target: GlcNAc(b1-3)Gal(b1-4)GlcNAc(b1-2)[GlcNAc(b1-3)Gal(b1-4)GlcNAc(b1-6)]Man(a1-6)[GlcNAc(b1-3)Gal(b1-4)GlcNAc(b1-2)Man(a1-3)]Man(b1-4)GlcNAc(b1-4)GlcNAc
Method in brief: as §1

GlcNAc(b1-3)Man = molecular target: GlcNAc(b1-3)Man
Method in brief: as §1

[5] = molecular target: GlcNAc(b1-4)GlcNAc(b1-4)GlcNAc(b1-4)GlcNAc(b1-4)GlcNAc(b1-4)GlcNAc
Method in brief: as §1

[6] = molecular target: GlcNAc(b1-6)Gal(b1-4)GlcNAc
Method in brief: as §1

[7] = molecular target: Man(a1-3)[Man(a1-6)]Man(b1-4)GlcNAc(b1-4)GlcNAc
Method in brief: as §1

[8] = molecular target: Neu5Ac(a2-3)Gal(b1-3)[Fuc(a1-4)]GlcNAc(b1-3)Gal(b1-3)[Fuc(a1-4)]GlcNAc
Method in brief: as §1

[9] = molecular target: Neu5Ac(a2-3)Gal(b1-4)GlcNAc(b1-2)Man(a1-3)[Neu5Ac(a2-3)Gal(b1-4)GlcNAc(b1-2)Man(a1-6)]Man(b1-4)GlcNAc(b1-4)[Fuc(a1-6)]GlcNAc
Method in brief: as §1

[10] = molecular target: Neu5Ac(a2-3)Gal(b1-4)GlcNAc(b1-3)Gal(b1-3)GlcNAc
Method in brief: as §1

[11] = molecular target: Neu5Ac(a2-3)Gal(b1-4)GlcNAc(b1-3)GalNAc
Method in brief: as §1

[12] = molecular target: Neu5Ac(a2-3)Gal(b1-4)GlcNAc(b1-6)GalNAc
Method in brief: as §1

[13] = molecular target: Neu5Ac(a2-3)Gal(b1-4)[Fuc(a1-3)]GlcNAc(b1-3)GalNAc
Method in brief: as §1

[14] = molecular target: Neu5Ac(a2-3)Gal6S(b1-4)GlcNAc
Method in brief: as §1

[15] = molecular target: Neu5Ac(a2-6)Gal(b1-4)GlcNAc(b1-2)Man(a1-3)[GlcNAc(b1-2)Man(a1-6)]Man(b1-4)GlcNAc(b1-4)GlcNAc
Method in brief: as §1

[16] = molecular target: Neu5Ac(a2-6)Gal(b1-4)GlcNAc(b1-2)Man(a1-6)[Man(a1-3)]Man(b1-4)GlcNAc(b1-4)GlcNAc
Method in brief: as §1

[17] = molecular target: Neu5Ac(a2-6)Gal(b1-4)GlcNAc(b1-3)Gal(b1-4)GlcNAc(b1-3)GalNAc
Method in brief: as §1

[18] = molecular target: Neu5Ac(a2-6)Gal(b1-4)GlcNAc(b1-3)Gal(b1-4)[Fuc(a1-3)]GlcNAc(b1-3)Gal(b1-4)[Fuc(a1-3)]GlcNAc
Method in brief: as §1

Neu5Ac(a2-6)GalNAc = molecular target: Neu5Ac(a2-6)GalNAc
Method in brief: as §1

[19] = molecular target: Neu5Ac(a2-6)GalNAc(b1-4)GlcNAc
Method in brief: as §1

[20] = molecular target: Neu5Ac(a2-8)Neu5Ac(a2-8)Neu5Ac(a2-3)[Gal(b1-3)GalNAc(b1-4)]Gal(b1-4)Glc
Method in brief: as §1

[21] = molecular target: Neu5Ac(a2-8)Neu5Ac(a2-8)Neu5Ac(a2-8)Neu5Ac(a2-3)[GalNAc(b1-4)]Gal(b1-4)Glc
Method in brief: as §1

Neu5Gc(a2-6)GalNAc = molecular target: Neu5Gc(a2-6)GalNAc
Method in brief: as §1

B1: Clrb (Mus musculus) (protein)
chain: ITGATKTEQIPVNKTYAACPQNWIGVENKCFYFSEYPSNWTFAQAFCMAQEAQLARFDNQDELNFLMRYKANFDSWIGLHRESSEHPWKWTDNTEYNNTIPIRGEERFAYLNNNGISSTRIYSLRMWICSKLNSYSLHCQTPFFPSGTKHHHHHHHHG
For B1, which “glycan array binding signal (z-score)” value [1] is on record?
The value was 5.29.

And the “glycan array binding signal (z-score)” value [2]?
The value was 4.51.

What about the “glycan array binding signal (z-score)” value [3] of the same binder?
Its value is 4.02.

And the “glycan array binding signal (z-score)” value [4]?
Its value is 0.54.

And the “glycan array binding signal (z-score)” value (GlcNAc(b1-3)Man)?
Its value is -0.377.

What about the “glycan array binding signal (z-score)” value [5] of the same binder?
Its value is 7.67.

And the “glycan array binding signal (z-score)” value [6]?
The value was 1.87.

What about the “glycan array binding signal (z-score)” value [7] of the same binder?
Its value is -0.297.

And the “glycan array binding signal (z-score)” value [8]?
Its value is -0.359.

And the “glycan array binding signal (z-score)” value [9]?
Its value is -0.226.

And the “glycan array binding signal (z-score)” value [10]?
The value was -0.383.

And the “glycan array binding signal (z-score)” value [11]?
The value was -0.44.

And the “glycan array binding signal (z-score)” value [12]?
Its value is -0.392.

And the “glycan array binding signal (z-score)” value [13]?
Its value is -0.205.

And the “glycan array binding signal (z-score)” value [14]?
The value was -0.365.

And the “glycan array binding signal (z-score)” value [15]?
The value was -0.472.

And the “glycan array binding signal (z-score)” value [16]?
The value was -0.503.

And the “glycan array binding signal (z-score)” value [17]?
Its value is -0.628.

What about the “glycan array binding signal (z-score)” value [18] of the same binder?
Its value is -0.211.

And the “glycan array binding signal (z-score)” value (Neu5Ac(a2-6)GalNAc)?
The value was -0.508.

What about the “glycan array binding signal (z-score)” value [19] of the same binder?
The value was 4.69.

And the “glycan array binding signal (z-score)” value [20]?
The value was -0.421.

What about the “glycan array binding signal (z-score)” value [21] of the same binder?
The value was -0.449.

And the “glycan array binding signal (z-score)” value (Neu5Gc(a2-6)GalNAc)?
Its value is -0.377.
